Source: PubChem
Most compounds without a hit are left out; they make up all but 1.6% or so of the library.
RAD54 inh: inhibitors of human RAD54 branch migration, primary screen, biochemical, fluorescence, single point. 0.14% of 360,000 active. RAD54 Holliday junction branch migration, FAM/BHQ fluorescence. inhibition, % at 10.4 µM. AID 602329, 2012. DNA repair and recombination protein RAD54-like (Homo sapiens), Q92698;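 active means mean normalized replicate activity at least 40 and at least half of replicates scoring 40 or more; inconclusive means only one of the two criteria met; inactive means mean below 40 and under half of replicates reaching 40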;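 further: inhibitors cause a drop in the FAM fluorescence signal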
Target sequence (Q92698 whole entry, looked up): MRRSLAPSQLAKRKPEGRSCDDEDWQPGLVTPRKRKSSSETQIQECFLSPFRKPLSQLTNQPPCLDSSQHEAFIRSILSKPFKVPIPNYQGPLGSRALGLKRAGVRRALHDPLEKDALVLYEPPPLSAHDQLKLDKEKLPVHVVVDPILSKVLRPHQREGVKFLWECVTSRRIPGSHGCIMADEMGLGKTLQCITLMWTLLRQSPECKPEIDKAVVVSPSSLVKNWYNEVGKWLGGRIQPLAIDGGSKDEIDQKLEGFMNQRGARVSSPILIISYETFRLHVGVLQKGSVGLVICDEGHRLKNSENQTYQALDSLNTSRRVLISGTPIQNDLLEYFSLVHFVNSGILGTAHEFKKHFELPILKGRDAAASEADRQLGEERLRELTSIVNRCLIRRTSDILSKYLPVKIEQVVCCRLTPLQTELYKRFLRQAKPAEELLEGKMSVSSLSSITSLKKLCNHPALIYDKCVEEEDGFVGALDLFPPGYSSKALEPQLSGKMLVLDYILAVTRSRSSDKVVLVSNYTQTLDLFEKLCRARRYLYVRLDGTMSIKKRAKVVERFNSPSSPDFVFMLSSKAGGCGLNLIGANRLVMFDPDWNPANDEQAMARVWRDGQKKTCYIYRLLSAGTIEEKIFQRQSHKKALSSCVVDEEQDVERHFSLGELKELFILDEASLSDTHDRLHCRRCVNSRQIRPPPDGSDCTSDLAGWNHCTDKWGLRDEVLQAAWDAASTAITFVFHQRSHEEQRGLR
Vif inh: HIV Vif self-association inhibitors, primary screen, imaging, HEK293T, single point. HEK293T cells, Vif self-association by quenched fluorescence, 24 h. inhibition, % at 7.49 µM. 0.35% of 340,000 active. AID 602346, 2012; in the data active means inhibition above about 50%, passing the limit was not always enough; inconclusive means no clear call, values can overlap the other calls; inactive means below about 31%
ABCB6 inh MLPCN: ABCB6 transporter inhibitors, primary screen, K562-ABCB6 cells, flow cytometry, MLPCN library; ATP-binding cassette sub-family B member 6 (Homo sapiens), Q9NP58; K562-ABCB6 porphyrin accumulation, 1 h; hits give low values; 0.19% of 360,000 active; AID 602162, 2011; fluorescence ratio to DMSO, % at 10 µM;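 active means fluorescence ratio to DMSO below 75%, the collection mean minus 3 SD; inconclusive means too few cells collected in the well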;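 further: signal is porphyrin accumulated inside mitochondria; lower ratio means ABCB6 inhibition with less porphyrin fluorescence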
N-glyco inh: increase of ERlucT glycosylation luciferase signal, primary screen, N-linked glycosylation inhibitor project, D54 ERlucT cells, luminescence, set 2; 0.23% of 360,000 active; D54 ERlucT glycosylation luciferase reporter, 24 h; percent of 100 nM tunicamycin response; reporter increase, % at 12.5 µM;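 active means mean luciferase reporter signal, scaled so untreated is 0 and the glycosylation-blocking control 100, at or above a set limit in every replicate; inconclusive means mean reaches the limit but not every replicate does; inactive means mean below the limit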;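 further: luciferase carries N-glycosylation sites so blocking glycosylation raises the light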
Myeloid diff 2: induction of myeloid progenitor differentiation, primary screen, cell-based, flow cytometry, MLPCN library | ER-HoxA9 myeloid progenitors, lysozyme-GFP differentiation | calls only at 10 µM | 1% of 360,000 active;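 active means normalized GFP-positive differentiation at or above the plate's own cutoff, the solvent-only control mean plus 3 SD; inconclusive means no clear call, values can overlap the other calls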;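 further: cells exposed to compound for four days before flow analysis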
Large screens that a line does not name were inactive; ! = not confirmed by another sample.

COc1ccc2c(c1)C(=O)N1[C@H]3c4cc(Br)ccc4OC[C@@H]3[C@H](c3ccccc3)[C@]1(C)C(=O)N2	N-glyco inh 37
Cc1cccc(S(=O)(=O)N[C@H]2CC[C@@H](CCNC(=O)CCN3CCCCC3)O[C@H]2CO)c1	none (no result: Vif inh, ABCB6 inh MLPCN, N-glyco inh, Myeloid diff 2)
CC(C)CC(NC(N)=O)C(=O)NCc1ccccc1Cl (stereo unspecified)	Myeloid diff 2 active (no result: RAD54 inh)
COc1cc(-c2cc(-c3ccc(N)cc3)[nH]c(=O)c2C#N)cc(OC)c1OC	Myeloid diff 2 active
COCC(=O)N1CC[C@H]2[C@H](CO)Nc3ccc(-c4cccc(C(=O)N(C)C)c4)cc3[C@H]21	none (no result: Vif inh, ABCB6 inh MLPCN, N-glyco inh, Myeloid diff 2)
CCC(=O)N[C@@H]1CC[C@H](CCn2cc(C3CC3)nn2)O[C@H]1CO	none (no result: Vif inh, ABCB6 inh MLPCN, N-glyco inh, Myeloid diff 2)
CCOC(=O)C1=C(O)/C(=C/c2cn(CC(=O)NCC3CCCO3)c3ccccc23)SC1=Nc1ccc(C)cc1 (stereo unspecified)	Vif inh 94
CNC[C@@H]1OCCCC[C@@H](C)Oc2ccc(NS(=O)(=O)c3c(C)noc3C)cc2C(=O)N([C@@H](C)CO)C[C@H]1C	none (no result: Vif inh, ABCB6 inh MLPCN, N-glyco inh, Myeloid diff 2)
CCn1c(SCC(=O)NCC2CCCO2)nnc1-c1c[nH]c2ccccc12 (stereo unspecified)	none
CCOC(=O)C1=C(CSc2nc(-c3ccccc3)ccc2C#N)OC(N)=C(C#N)C1c1cccnc1 (stereo unspecified)	Myeloid diff 2 active (no result: Vif inh)
COc1cc(OC)nc(Oc2ccccc2C(=O)Oc2cccc(C)c2)n1	Vif inh 74
COc1cccc(-c2nnn(CC(=O)O)n2)c1	none (no result: RAD54 inh, Myeloid diff 2)
CCC(=O)N1C[C@@H](C)[C@@H](OC)CN(C)C(=O)c2ccc(NC(=O)C3CC3)cc2OC[C@H]1C	none (no result: Vif inh, ABCB6 inh MLPCN, N-glyco inh, Myeloid diff 2)
C[C@H](CO)N1C[C@H](C)[C@@H](CN(C)C(=O)Nc2ccc(C(F)(F)F)cc2)Oc2ccc(NS(=O)(=O)c3ccc(Cl)cc3)cc2CC1=O	none (no result: Vif inh, ABCB6 inh MLPCN, N-glyco inh, Myeloid diff 2)
CCN1CCN(Cc2ccc(NC(=O)c3ccc(C)c(NC(=O)N4CCNC4=O)c3)cc2C(F)(F)F)CC1	Myeloid diff 2 active!
CC(NC(=O)C12CC3CC(CC(C3)C1)C2)C(=O)NN=Cc1ccc([N+](=O)[O-])o1 (stereo unspecified)	none
CCOC(=O)c1ccccc1OCc1cc(/C=N/n2cnnc2)ccc1OC	Vif inh 94.0
C[C@H](CO)N1C[C@H](C)[C@@H](CN(C)S(=O)(=O)c2ccc(F)cc2)Oc2ccc(NC(=O)C3CC3)cc2CC1=O	none (no result: Vif inh, ABCB6 inh MLPCN, N-glyco inh, Myeloid diff 2)
CCC(=O)N1C[C@H](C)[C@H](OC)CN(C)C(=O)c2ccc(NC(=O)c3cc(C)on3)cc2OC[C@H]1C	none (no result: Vif inh, ABCB6 inh MLPCN, N-glyco inh, Myeloid diff 2)
C[C@H](CO)N1C[C@H](C)[C@@H](CN(C)C(=O)Oc2ccccc2)OCc2ccccc2-c2ccccc2C1=O	none (no result: Vif inh, ABCB6 inh MLPCN, N-glyco inh, Myeloid diff 2)
COC(=O)[C@@]12CCCCN1[C@H](c1ccc(-c3ccc(OC)cc3)cc1)[C@H]1C(=O)N(C)C(=O)[C@H]12	Myeloid diff 2 active
Cc1cc(Cl)c(S(=O)(=O)Nc2ccon2)cc1OCC(=O)NC1CCCCC1	none
Cc1ccc(Sc2cc(C(=O)NCCN(C)C)c3ccccc3n2)cc1	none
O=C(C[C@@H]1CC[C@H]2[C@@H](COC[C@@H](O)CN2Cc2ccc(Cl)cc2)O1)Nc1nccs1	none (no result: Vif inh, ABCB6 inh MLPCN, N-glyco inh, Myeloid diff 2)
Cc1ccc(NC(=O)Cn2c(O)c(N=NC(N)=S)c3ccccc32)cc1	Vif inh 66.0
C/C(=N\NS(=O)(=O)c1ccc(C)c([N+](=O)[O-])c1)c1cc2ccccc2o1	Myeloid diff 2 active
C[C@H]1CCCCO[C@H](CN(C)S(=O)(=O)c2ccc(F)cc2)[C@@H](C)CN([C@@H](C)CO)C(=O)c2cc(NC(=O)Nc3ccccc3)ccc2O1	none (no result: Vif inh, ABCB6 inh MLPCN, N-glyco inh, Myeloid diff 2)
O=[N+]([O-])c1cc(/C=N/OCc2c(Cl)cccc2Cl)ccc1N1CCOCC1	ABCB6 inh MLPCN 54.0
CCNC(=O)C[C@H]1CC[C@H]2[C@H](COc3ccc(NC(=O)Nc4ccccc4OC)cc3C(=O)N2C)O1	none (no result: Vif inh, ABCB6 inh MLPCN, N-glyco inh, Myeloid diff 2)
CCc1cc(=O)[nH]c(-n2[nH]c(-c3ccccc3)cc2=O)n1	none (no result: RAD54 inh)
CN(C)CCNC(=O)c1ccc2c(=O)n(Cc3ccc(Cl)cc3)c(=S)[nH]c2c1	Myeloid diff 2 active
O=C(OCc1ccccc1)N1CCC2CC1c1c(Cl)cccc12 (stereo unspecified)	none (no result: Vif inh)
CCc1cc2cc(C)ccc2nc1SCC(=O)N1CC(=O)Nc2ccccc21	none
O=C(Cc1ccc(-c2ccccc2)cc1)NCc1ccccc1	Vif inh 53.7, N-glyco inh inconclusive, Myeloid diff 2 inconclusive
COc1cc(/C=C2\SC(=O)NC2=O)ccc1Oc1ccc([N+](=O)[O-])cn1	none
Cc1nc(Nc2cccc(F)c2)c2oc3ccccc3c2n1	Myeloid diff 2 active
O=C(CCc1ccccc1)Nc1cccc([N+](=O)[O-])c1	none
CCOC(=O)c1ccccc1OCc1cc(/C=N/NC(=O)c2cccnc2)ccc1OC	none
N#C/C(=C\c1ccc(N2CCOCC2)o1)c1ccccc1	none (no result: Myeloid diff 2)
CCN(CC)C(=O)COC(=O)c1ccc(C)c(NC(=O)c2ccco2)c1	none (no result: RAD54 inh)
CCOC(=O)/C(=C\C=C1/Sc2cc(OCC)c(OCC)cc2N1CC)C(C)=O	Myeloid diff 2 active
O=C1NC(=O)N(Cc2ccccc2)C1=O	Myeloid diff 2 active
O=C1N[C@H]2CC=C[C@H]2Nc2ccccc21	Myeloid diff 2 active
COC(=O)NC(=C(Cl)Cl)S(=O)(=O)c1ccccc1	N-glyco inh 51
CCNC(=O)C[C@@H]1CC[C@@H]2[C@H](COc3ccc(NC(=O)c4ccccc4Cl)cc3C(=O)N2C)O1	none (no result: Vif inh, ABCB6 inh MLPCN, N-glyco inh, Myeloid diff 2)
CNC(=O)c1cc(C(=O)c2ccc(C(F)(F)F)cc2F)c[nH]1	none (no result: RAD54 inh)
C[C@@H]1CN([C@@H](C)CO)C(=O)Cc2cc(NC(=O)Cc3ccccc3)ccc2O[C@H]1CN(C)Cc1ccccc1	none (no result: Vif inh, ABCB6 inh MLPCN, N-glyco inh, Myeloid diff 2)
COc1ccc([C@@H]2[C@@H]3C(=O)N(C(C)(C)C)C(=O)[C@@H]3[C@]3(C)C(=O)N(c4ccccc4)C(=O)N23)cc1	Myeloid diff 2 active (no result: Vif inh)
O=C(c1ccccc1)N(CCO)Cc1cc2cc3c(cc2[nH]c1=O)OCCO3	none (no result: RAD54 inh)
COc1ccc(NC(=O)Nc2ccc3c(c2)C(=O)N([C@H](C)CO)C[C@H](C)[C@H](CN(C)S(=O)(=O)c2ccc(C)cc2)OCCCC[C@H](C)O3)cc1	none (no result: Vif inh, ABCB6 inh MLPCN, N-glyco inh, Myeloid diff 2)
COc1ccc(S(=O)(=O)Nc2ccc3c(c2)CC(=O)N([C@@H](C)CO)C[C@H](C)[C@H](CN(C)Cc2ccc4c(c2)OCO4)O3)cc1	none (no result: Vif inh, ABCB6 inh MLPCN, N-glyco inh, Myeloid diff 2)
CCN(CC)CCNC(=O)c1ccc2c(c1NCCO)C(=O)c1ccccc1C2=O	RAD54 inh 122 (no result: Myeloid diff 2)
CCNC(=O)[C@H]1O[C@@H](n2cnc3c(N)nc(NCCc4ccc(CCC(=O)O)cc4)nc32)[C@H](O)[C@@H]1O	Vif inh 63.2
Cc1cc(Cl)c(S(=O)(=O)Nc2ccc3c(c2)OCCO3)cc1OCC(=O)NC1CCCCC1	ABCB6 inh MLPCN 73
Cc1ccc(S(=O)(=O)N(C)C[C@@H]2Oc3ccc(NC(=O)Cc4ccccc4)cc3CC(=O)N([C@@H](C)CO)C[C@H]2C)cc1	none (no result: Vif inh, ABCB6 inh MLPCN, N-glyco inh, Myeloid diff 2)
